Results published in the supplement of paper PMC10981050.
Values joined by “and” are separate entries in the source; they are usually repeats but may differ in a detail not shown here. Identical values can stand only once. Counter-ions that a name gives are not always drawn.

What was measured:
Experiment in all cases: cell viability relative to vehicle control; higher = less cytotoxic
Conditions in all cases: 10 µM
K562 = tested on: K562
Summary of the method: (§1)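 Mutant clones made by CRISPR editing and their isogenic wild-type counterparts, from four leukaemia lines, were exposed to a single 10 µM dose of each library compound for 48 h. The supernatant was then removed and CellTiter-Glo luminescence was read. Viability was reported as percent of the on-plate vehicle control.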

MARIMO = tested on: MARIMO
Summary of the method: as §1

MOLM14 = tested on: MOLM14
Summary of the method: as §1

OCI-AML2 = tested on: OCI-AML2
Summary of the method: as §1

Compound	cell viability (K562; SRSF2 genotype: SRSF2 P95H/wt)	cell viability (K562; SRSF2 genotype: SRSF2 wt/wt) [%]	cell viability (MARIMO; SRSF2 genotype: SRSF2 P95H/wt) [%]	cell viability (MARIMO; SRSF2 genotype: SRSF2 wt/wt) [%]	cell viability (MOLM14; SRSF2 genotype: SRSF2 P95H/wt) [%]	cell viability (MOLM14; SRSF2 genotype: SRSF2 wt/wt) [%]	cell viability (OCI-AML2; SRSF2 genotype: P95H/wt) [%]	cell viability (OCI-AML2; SRSF2 genotype: wt/wt) [%]
COc1ccc(NC(=O)c2ccc(C(=N)N(C)C)cc2)c(C(=O)Nc2ccc(Cl)cn2)c1 [Betrixaban maleate]	96.1% and 95.9%	89.5	86.5	89.9	99.9	102	81.3	76.5
CC(C)(F)C[C@H](N[C@@H](c1ccc(-c2ccc(S(C)(=O)=O)cc2)cc1)C(F)(F)F)C(=O)NC1(C#N)CC1 [Odanacatib (MK 0822)]	98.7% and 103%	93.4	94.5	102	104	104	101	102
NNc1nncc2ccccc12 [Hydralazine hydrochloride]	99.2% and 101%	96.3	97.6	101	98.1	99	106	87
Cc1ncc(COP(=O)(O)O)c(C=O)c1O [Pyridoxal 5-phosphate monohydrate]	97.8% and 103%	101	91.2	107	99.2	102	101	101
CC1(C)S[C@@H]2[C@H](NC(=O)[C@H](N)c3ccc(O)cc3)C(=O)N2[C@H]1C(=O)O [Amoxicillin (Amoxycillin)]	97.3% and 90.7%	91.7	91.2	98.5	99.7	100	92.4	105
CC(COc1ccccc1)N(CCCl)Cc1ccccc1 (stereo not drawn) [Phenoxybenzamine HCl]	66.1% and 73.8%	63.2	67.3	72.5	57.5	62.7	54.4	62.1
CC(=O)OC(CC(C)C1=C2CC(O)C3C4(C)CCC(=O)C(C)(C)C4CCC3(C)C2(C)CC1)C1OC1(C)C (stereo not drawn) [Alisol B Acetate]	81.3% and 84.2%	87.8	68.4	55.6	72.8	87.8	64.1	68.6
Cc1cc(O)c2c(c1)C(=O)c1cccc(O)c1C2=O [Chrysophanic acid (Chrysophanol)]	100% and 95.6%	100	96.9	95.8	114	106	89.2	83
COc1c(C)c2c(c(O)c1C/C=C(\C)CCC(=O)O)C(=O)OC2 [Mycophenolic acid]	49.9% and 48.3%	43.2	42.2	41.6	10.9	3.65	13.9	13
CN1CCN(c2ccc3nc(-c4c(N)c5c(F)cccc5[nH]c4=O)[nH]c3c2)CC1 [Dovitinib (TKI-258, CHIR-258)]	59.5% and 69.8%	57.1	22.1	32.9	2.27	0.38	3.02	6.09
Cc1cccc(Nc2ccccc2C(=O)O)c1C [Mefenamic Acid]	98.6% and 99.4%	96.4	103	92.8	94.5	98.5	106	101
C=CCNC1=C2C[C@@H](C)C[C@H](OC)[C@H](O)[C@@H](C)/C=C(\C)[C@H](OC(N)=O)[C@@H](OC)/C=C\C=C(/C)C(=O)NC(=CC1=O)C2=O [17-AAG (Tanespimycin)]	20.1% and 29.1%	25	27.3	24.3	1.11	1.2	18.8	20.6
C[C@H]1O[C@@H](O[C@H]2CC[C@@]3(C)[C@@H](CC[C@]4(C)[C@@H]3C=C[C@]35OC[C@@]6(CCC(C)(C)C[C@H]63)[C@H](O)C[C@]54C)[C@]2(C)CO)[C@H](O)[C@@H](O[C@@H]2O[C@H](CO)[C@@H](O)[C@H](O)[C@H]2O)[C@H]1O [Saikosaponin D]	6.69% and 0.65%	0.4	14	3.54	0.86	0.86	10.2	12.9
Cc1cn([C@H]2C=C[C@@H](CO)O2)c(=O)[nH]c1=O [Stavudine]	104% and 107%	98.3	95	96.1	102	103	97.2	110
O=C1NC(=O)/C(=C/c2cccc(C(F)(F)F)c2)S1	107% and 103%	110	105	94.9	97.4	102	111	104
CN(C)Cc1cccc(N=C(c2ccccc2)c2c(O)[nH]c3cc(C(N)=O)ccc23)c1	80.6% and 81.5%	78.9	72.2	83.8	11	15.9	23.9	31.1
CCCCCCCCCCCCCCCC(=O)O[C@@H]1[C@@H](O)[C@@H](O)[C@@H]([C@H](NC(=O)[C@@H]2C[C@@H](CCC)CN2C)[C@H](C)Cl)O[C@@H]1SC [Clindamycin palmitate HCl]	90.7% and 98.9%	94.8	103	108	101	105	93.6	101
Cc1[nH]c(/C=C2\C(=O)Nc3ccc(S(=O)(=O)N(C)c4cccc(Cl)c4)cc32)c(C)c1C(=O)N1CCN(C)CC1	62.4% and 64.8%	80.7	50.9	53.2	0.26	64.6	0.09	0.12
COc1cc2c(cc1O)C[C@H]1c3cc(O)c(OC)cc3CC[N@@+]1(C)C2 [Phellodendrine]	104% and 97.8%	102	98.9	98.7	111	102	101	96.4
Cc1ccccc1C(OCCN(C)C)c1ccccc1 (stereo not drawn) [Orphenadrine Hydrochloride]	99.9% and 97.1%	101	86.2	92.2	100	103	101	98.8
Oc1cc(O)cc(/C=C/c2ccc(O)c(O)c2)c1 [Piceatannol]	86.5% and 89.3%	97	92.8	88.8	71.8	79.7	90.4	87.9

Compound	cell viability (K562; SRSF2 genotype: SRSF2 P95H/wt)	cell viability (K562; SRSF2 genotype: SRSF2 wt/wt) [%]	cell viability (MARIMO; SRSF2 genotype: SRSF2 P95H/wt) [%]	cell viability (MARIMO; SRSF2 genotype: SRSF2 wt/wt) [%]	cell viability (MOLM14; SRSF2 genotype: SRSF2 P95H/wt) [%]	cell viability (MOLM14; SRSF2 genotype: SRSF2 wt/wt) [%]	cell viability (OCI-AML2; SRSF2 genotype: P95H/wt) [%]	cell viability (OCI-AML2; SRSF2 genotype: wt/wt) [%]
C[C@@H]1C[C@H]2[C@@H]3CCC4=CC(=O)C=C[C@]4(C)[C@@]3(F)[C@@H](O)C[C@]2(C)[C@@]1(O)C(=O)CO [Dexamethasone]	99.7% and 95.1%	92.8	106	99.8	95.4	90.6	98.2	103
O=C(Nc1ncc(SCCN2CCCC2)s1)[C@]1(c2ccc(S(=O)(=O)C3CC3)cc2)C[C@H]1C1CCCCC1	0.72% and 0.66%	0.58	2.32	11.5	0.59	0.51	0.46	0.55
Cc1c(CN2CCC(Nc3ncnc4sc(CC(F)(F)F)cc34)CC2)ccc2[nH]c(C#N)cc12	3.04% and 4.05%	17.5	42.9	41.7	4.02	3.33	0.4	9.25
O=C(O)C1=CO[C@@H](O[C@@H]2O[C@H](CO)[C@@H](O)[C@H](O)[C@H]2O)[C@H]2[C@@H]1C=C[C@]2(O)CO [Monotropein]	110% and 104%	107	101	106	104	104	90.7	103
O=Cc1ccc(CO)o1 [5-Hydroxymethylfurfural]	91.8% and 86.8%	84	85	95.1	86.9	91.3	85.6	92.7
Cn1c(Nc2ccc(C(F)(F)F)cc2)nc2cc(Oc3ccnc(-c4ncc(C(F)(F)F)[nH]4)c3)ccc21	59.6% and 69.8%	47.5	52.3	58.6	64.2	50.1	38.6	47.4
O=C(O)c1ccco1 [2-Furoic acid]	95.7% and 95.1%	103	95.9	108	98.5	101	97.5	102
Cc1ccc2nc(NC(=O)CSc3nc4c(c(=O)n3-c3ccccc3)SCC4)sc2c1	91.8% and 99.4%	89.8	94	98.9	98.9	93.3	94.2	104
COC[C@H](NC(=O)c1cnc(C)s1)C(=O)N[C@@H](COC)C(=O)N[C@@H](Cc1ccccc1)C(=O)[C@@]1(C)CO1 [Oprozomib (ONX 0912)]	0.73% and 1.14%	1.05	0.37	0.74	0.16	0.2	0.2	0.17
C[C@@H]1CN(CC(=O)Nc2ccc3c(c2)Cc2cccc(-c4cc(=O)cc(N5CCOCC5)o4)c2S3)C[C@H](C)O1	98.9% and 102%	99.1	82.9	86.9	56.9	55.8	51.3	64.2
COc1cc(OC)cc(N(CCNC(C)C)c2ccc3ncc(-c4cnn(C)c4)nc3c2)c1	5.81% and 13.7%	12.4	50.6	54.4	34.8	34.9	24.7	31.9
CC(=O)Nc1nc(-c2cccc(NS(=O)(=O)c3cccc4c(N(C)C)cccc34)c2)cs1	61.8% and 63.7%	62	58.7	43.8	62.4	66.6	33.3	40.5
O=C(O)CCC(=O)Nc1ccc(Br)cn1 [Bikinin]	100% and 97.8%	106	104	104	102	106	102	99.7
CC(C)(C)C1CCC(CC2=C(O)c3ccccc3C(=O)C2=O)CC1 (stereo not drawn) [Buparvaquone]	76.6% and 81.5%	77	84.1	101	63.2	42.9	80.4	75.3
CN1CCC[C@@H]1CCO[C@](C)(c1ccccc1)c1ccc(Cl)cc1 [Clemastine Fumarate]	83.6% and 82.3%	81.6	74.2	77.3	71.3	78.4	81.7	78.8
N[C@@H]1CCCCN(c2c(F)cc3c(=O)c(C(=O)O)cn(C4CC4)c3c2Cl)C1 [Besifloxacin HCl (Besivance)]	97.5% and 91.4%	99.9	99.3	96.6	97.6	98.3	121	95.6
CCOC(=O)Nc1ccc(NCc2ccc(F)cc2)nc1N [Flupirtine maleate]	101% and 104%	104	91.5	105	101	103	100	110
C[C@H](NC(=O)CCc1nc2ccccc2c(=O)[nH]1)c1ccccc1	103%	108	106	100	105	100	105	121
CC1(C)CC[C@]2(C(=O)O)[C@H](O)C[C@]3(C)C(=CC[C@@H]4[C@@]5(C)CC[C@H](O)[C@@](C)(C=O)[C@@H]5CC[C@]43C)[C@@H]2C1 [Quillaic acid]	96.1% and 95.3%	82.9	95	104	84.6	91.7	98.9	96.8
Cc1c[nH]c(C=C2C(=O)Nc3ccccc32)c1CCC(=O)O	91.9% and 93.8%	91.2	95.2	92.2	32.7	28	54.2	58.1
